Measurements from PubChem BioAssay (NCI).
About 79,000 compounds went through this panel and 15% of them were active in at least one assay; those are over-represented in the sample as a whole. A number with no mark means an inactive call. The source made the active and inactive calls. No stated cut-off is given here; in the data, active means growth inhibition above about 70%; inactive means the rest.

Test: NCI Yeast Anticancer Drug Screen. Data for the CLN2oe strain (AID 163);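 further: 0% = growth of vehicle-only control cultures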
Conditions: S. cerevisiae CLN2oe strain, stronger effect = higher value
Method: Growth inhibition of yeast strains with defined genetic alterations is measured as a screen for potential anti-cancer activity. Selected strains with alterations in DNA damage repair or cell cycle control were exposed to compounds and growth inhibition was measured relative to vehicle treated controls. The strain used in this assay is CLN2oe

Structure (SMILES) | growth inhibition (at 1.2 µM) [%] | growth inhibition (at 3.7 µM) [%] | growth inhibition (at 11.0 µM) [%] | growth inhibition (at 33.0 µM) | growth inhibition (at 100.0 µM)
COC(=O)c1cccc(C)c1C(=O)c1c(C)cc(C)cc1C | 3 | 2 | 2 | 11% | 42%
CCOC(=O)Nc1ccc2c(c1)Cc1ccccc1-2 | -9 | -12 | -13 | -12% | -7%
NP1(Oc2ccc(F)cc2)=NP(N)(Oc2ccc(F)cc2)=NP(Oc2ccc(F)cc2)(Oc2ccc(F)cc2)=N1 (stereo not given) | 0 | -3 | 17 | 53% | 94% (active)
CCn1ncc(N=O)c1N | -6 | -5 | 15 | 43% | 53%
S=c1[nH]c2c(Cl)c(Cl)c(Cl)c(Cl)c2[nH]1 | 9 | 3 | 48 | 97% (active) | 95% (active)
COc1ccc(N=N/C(=N\NC(=O)c2cc(Br)ccc2O)c2ccc(N(CCC#N)CCC#N)cc2OC)cc1 | 11 | 14 | 24 | 33% | 28%
Cc1ccc(Nc2c3c(c(C#N)c4nc5ccccc5n24)CCCC3)cc1 | 20 | 34 | 21 | 70% (active) | 62%
CC(C)c1cccc(O)c(=O)c1 | 3 | 4 | 2 | 25% | 98% (active)
